# Source: PubChem BioAssay AID1851 (National Center for Advancing Translational Sciences (NCATS), 2009)
# The whole screen tested about 16,000 compounds, of which about 2,600 (16%) were called active. Another 20% or so got no clear call; they are omitted. Calls come from the whole dose curve; as a rule, active = well fitted curve in the direction sought with a large enough effect; inconclusive = small, poorly fitted or top-dose-only effect, or effect the other way; inactive = no such curve, though single readings can be large or run the other way. Only a sample is shown. Peptide text beside a SMILES is read from it. * marks the point of attachment. PhAc = O=C(Cc1ccccc1)*; OBn = c1ccc(CO*)cc1
# Molecular target: Cytochrome P450 2D6 (Homo sapiens) (UniProt P10635)
# Assay: Cytochrome panel assay with activity outcomes
# Conditions: recombinant CYP, pro-luciferin dealkylation, luminescence, p450-cyp2d6; series mostly up to 57.1 µM
# % is set by controls: 0 for no effect and ±100 for the full control effect.
# Sequence of Cytochrome P450 2D6 (Homo sapiens) (P10635 whole entry, looked up): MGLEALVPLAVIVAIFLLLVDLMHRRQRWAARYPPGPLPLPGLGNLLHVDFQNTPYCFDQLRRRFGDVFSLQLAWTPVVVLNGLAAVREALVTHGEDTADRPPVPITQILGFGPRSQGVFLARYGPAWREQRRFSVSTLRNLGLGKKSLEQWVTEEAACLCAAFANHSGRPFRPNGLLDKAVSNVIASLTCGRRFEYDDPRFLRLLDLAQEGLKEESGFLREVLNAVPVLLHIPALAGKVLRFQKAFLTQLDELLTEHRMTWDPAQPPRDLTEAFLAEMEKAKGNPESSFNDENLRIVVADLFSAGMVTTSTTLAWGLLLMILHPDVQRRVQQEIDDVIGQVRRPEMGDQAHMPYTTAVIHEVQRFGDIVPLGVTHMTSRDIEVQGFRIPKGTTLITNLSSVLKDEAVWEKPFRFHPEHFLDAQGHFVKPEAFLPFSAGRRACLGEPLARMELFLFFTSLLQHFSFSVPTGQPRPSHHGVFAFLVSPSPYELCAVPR
Compound,AC50,"activity, negative = inhibition"
CC(=O)OC[C@H]1O[C@@H](O/N=C(\C)CCN2CCc3nc(-c4ccccc4)c(-c4ccccc4)cc3C2)[C@H](OC(C)=O)[C@@H](OC(C)=O)[C@H]1OC(C)=O,3160 nM (active),–
O=C(CCNS(=O)(=O)c1cccs1)N1CCCCCC1,inactive,–
O=C1c2ccccc2C(Cc2ccncc2)(Cc2ccncc2)c2ccccc21,inactive,–
CCCCOC(=O)Nc1ccc(C)c(Cl)c1,inactive,–
O=C(Nc1ccc2ccccc2c1)[C@@H]1C[C@H]1[C@@H](NP(=O)(c1ccccc1)c1ccccc1)c1ccccc1,inactive,–
CN(Cc1ccco1)c1cc(-c2ccoc2)ncn1,inactive,–
Fc1ccc(-c2cnc(-c3cccs3)o2)cc1,28200 nM (active),–
CC(=O)N1CCC2(CCN(Cc3nccs3)CC2)CC1,inactive,–
O=S(=O)(c1cccc(C(F)(F)F)c1)N1CCC(c2cc(-c3cccc4ccccc34)n[nH]2)CC1,inactive,–
COc1c(F)c(F)c(C(=O)O)c(Nc2ccc(C)cc2)c1F,inactive,–
CC(=O)[C@H]1CC[C@H]2[C@@H]3C=CC4=CC(=O)CC[C@@]4(C)[C@H]3CC[C@]12C,inactive,–
C[C@@H](C(=O)Nc1ccc2ccccc2c1)[C@@H]1C[C@@]1(C)[C@@H](NC(=O)Oc1ccc(F)cc1)c1ccccc1,inactive,–
Cc1cccc(Sc2c([N+](=O)[O-])ncn2C)n1,inactive,–
O=C(N/N=C\c1cn(-c2ccccc2)nc1-c1ccccc1)c1ccc(Br)o1,inactive,–
O=C(CNC(=O)Cc1ccccc1)NCC(=O)OCc1ccccc1 (PhAc-Gly-Gly-OBn),inactive,–
N#Cc1cccc(-c2nc3cnc(N4CCOCC4)nc3n(C3CC3)c2=O)c1,inactive,–
COc1cc([C@@H](O)CO)ccc1OS(=O)(=O)O,inactive,–
CN(C)Cc1ccccc1-c1nccc(Nc2ccc(F)cc2)n1,10000 nM (active),–
CN(C)CCCN1c2ccccc2Sc2cnccc21,1580 nM (active),–
CCCCCCCCCCCCCCCCCCNC(=O)OC[C@@H](COP(=O)([O-])OCC[n+]1ccsc1)OC,inactive,–
Cc1noc(C)c1-c1nc(NC2CCNCC2)c2ccccc2n1,inactive,–

Compound,AC50,"activity, negative = inhibition"
CCOc1ccc(C(=O)Cc2cc(OC)c(OC)cc2[N+](=O)[O-])cc1,inactive,–
Cc1ccc(-n2[nH]c(C)c(C=Nc3ccc4[nH]c(=O)[nH]c4c3)c2=O)cc1C,inactive,–
O=c1[nH]c2ccccc2n1CCCN1CCN(C(c2ccccc2)c2ccccc2)CC1,794 nM (active),–
CN(C)C(=O)c1ccc(-c2ccc3ncnc(N(C)C)c3c2)cc1,inactive,–
Nc1ncnc2c1nc(Sc1ccc(Cl)cc1)n2[C@@H]1O[C@H]2COP(=O)(O)O[C@@H]2[C@H]1O,inactive,–
COc1ccc(NC(=S)Nc2ccccc2)cc1,–,-11.8% [at 11.4 µM] (inactive)
CC(C)C(=O)Cc1ccc2ccccc2n1,–,5.06% [at 11.4 µM] (inactive)
O=C(O)c1c2c(c(O)c3c1CN(C1CCCCC1)CO3)OCN(C1CCCCC1)C2,–,15.7% [at 11.4 µM] (inactive)
CCNC(=O)CSc1nnc(C2CC2)n1-c1ccccc1,inactive,–
C#CCCCO/N=C1/C[C@@H](O)[C@@H](O)[C@@H]2[C@@H]3C(=O)N(CC)C(=O)[C@H]3CC[C@H]12,–,14.7% [at 11.4 µM] (inactive)
O=C(CNC(=O)c1cccs1)NCC(=O)OCc1ccc(Cl)cc1Cl,3550 nM (active),–
C/C(Cn1nc([N+](=O)[O-])cc1C)=N\NC(=O)c1ccc(O)cc1O,inactive,–
Cc1ccc(NC(=O)c2sccc2SCc2cccc(C(F)(F)F)c2)cc1,inactive,–
CCCCNC(=O)Cc1coc2ccc3ccccc3c12,10000 nM (active),–
COC(=O)[C@@]1(Cc2ccc(OC)cc2)[C@H]2c3cc(C(=O)N4CCCC4)n(CCCNc4ncc(C(F)(F)F)cc4Cl)c3C[C@H]2CN1C(=O)c1ccccc1,inactive,–
COc1cccc(Nc2ncc(C(=O)O)c3ccccc23)c1,inactive,–
Cc1ccc(S(N)(=O)=O)cc1NC(=O)/C=C/c1cccs1,14100 nM (active),–
Cc1nc2cncnc2n(-c2ccccc2)c1=O,inactive,–
CCOC(=O)C(NC(C)=O)C(OC(C)=O)c1cccc(N(CCO)CCO)c1 (stereo not drawn),inactive,–
C[C@@H]1C[C@H](C)CN(S(=O)(=O)c2cc(Cl)c(Oc3ccc([N+](=O)[O-])cc3Cl)c(Cl)c2)C1,–,2.46% [at 11.4 µM] (inactive)
COC(=O)[C@@]1(Cc2ccc(F)cc2)[C@@H]2[C@@H](CC(=O)[C@H]2CC(=O)C(=O)N2CCCC2)CN1C(=O)c1ccccc1,inactive,–

Compound,AC50,"activity, negative = inhibition"
CC1CCCCN1c1nc(-c2ccncc2)nc2ccccc12 (stereo not drawn),7940 nM (active),–
COc1ccc(C2N(c3ccccn3)C(=O)C3CCCN32)c(OC)c1 (stereo not drawn),inactive,–
O=c1c(-c2ccc(F)c(F)c2)nc2cncnc2n1-c1ccccc1,inactive,–
CSc1nc(-c2ccc(C)cc2)[nH]c1S(=O)(=O)c1ccccc1,inactive,–
CCCCNc1ccc(C(=O)OCCOCCOCCOCCOCCOCCOCCOCCOCCOC)cc1,inactive,–
CCCCn1c(NCc2ccccc2NS(=O)(=O)c2ccc(C)cc2)nc2ccccc21,501 nM (active),–
COc1ccc2cc3cc(C(=O)NCCCN4CCOCC4)oc3nc2c1,inactive,–
Cc1sc2nc(C3CC3)nc(SCC(=O)N3CC(=O)Nc4ccccc43)c2c1C,inactive,–
N#CCCn1c(=O)cnc2cnc(Oc3ccccc3)nc21,inactive,–
COC(=O)c1sccc1NC(=O)CSc1ccccc1NS(=O)(=O)c1ccc(Cl)cc1,inactive,–
CS(=O)(=O)N(CC(=O)Nc1cccc(F)c1)c1cccc([N+](=O)[O-])c1,631 nM (active),–
COc1ccc2c(c1[N+](=O)[O-])CCC/C2=N/OC(=O)c1cccc2ccccc12,inactive,–
O=C1OC2CC3CC1CC(O)(C3)C2 (stereo not drawn),inactive,–
COc1cc(OC)c(C2N(c3cc(C)on3)C(=O)C3CCCN32)cc1OC (stereo not drawn),inactive,–
O=C1C=C(NCC2CCCO2)C2(CCCCC2)O1 (stereo not drawn),inactive,–
CCN1C(=O)C(CC(=O)Nc2ccc(OC)cc2)N(Cc2cccnc2)C1=S (stereo not drawn),inactive,–
CN(Cc1ccco1)c1cc(-c2cccc(C#N)c2)ncn1,inactive,–
O=C(O)c1ccccc1N[C@H](c1ccccc1)c1ccc2cccnc2c1O,–,-6.89% [at 11.4 µM] (inactive)
Cc1ccccc1NC(=S)NN1CCN(C)CC1,inactive,–
C[C@@H](C(=O)Nc1ccc2ccccc2c1)[C@H]1C[C@]1(C)[C@H](NS(=O)(=O)c1ccc2ccccc2c1)c1ccccc1,3160 nM (active),–
Cc1c(NC(=S)/C=C2\N(C)c3ccccc3C2(C)C)c(=O)n(-c2ccccc2)n1C,inactive,–
